The AC50 is the concentration at which the activity in the assay is half-maximal.

The source of these data is PubChem BioAssay (EPA / NIEHS).

Experiment [1] concerns the target Nucleoli Translocation, AR (gene 367) (UniProt P10275). The experiment is described as follows: UPITT_HCI_U2OS_AR_TIF2_Nucleoli_Antagonist: University of Pittsburgh U2OS Androgen Receptor-Transcriptional Intermediary Factor 2 (AR-TIF2) Antagonism High Content Imaging Assay for Nucleoli Translocation (AID 2283997; active = hit-call score of the fitted dose curve at least 0.9, where 1 is the maximum). The procedure, abridged:
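U2OS cells expressing RFP-tagged human AR and GFP-tagged TIF2 were imaged by high-content fluorescence microscopy for red AR signal in the nucleolar region. Compounds were screened at 20 uM final (0.2% DMSO), with activity fitted relative to DHT as baseline.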

Experiment [2] has the same target. In words: UPITT_HCI_U2OS_AR_TIF2_Nucleoli_Agonist: University of Pittsburgh U2OS Androgen Receptor-Transcriptional Intermediary Factor 2 (AR-TIF2) Agonism High Content Imaging Assay for Nucleoli Translocation (AID 2283998; active = hit-call score of the fitted dose curve at least 0.9, where 1 is the maximum). The procedure, abridged:
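Nucleolar translocation of AR-RFP, with TIF2-GFP coexpressed in human osteosarcoma U2OS, imaged by high-content fluorescence. Compounds tested singly at 20 uM final, confirmed in triplicate, then titrated 0.195–50 uM final; gain-of-signal relative to DMSO.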

Experiment [3] has as its target Ratio of Nucleoli Translocation and Cytoplasm, AR (gene 367) (UniProt P10275). The experiment is described as follows: UPITT_HCI_U2OS_AR_TIF2_Nucleoli_Cytoplasm_Ratio_Agonist: University of Pittsburgh U2OS Androgen Receptor-Transcriptional Intermediary Factor 2 (AR-TIF2) Agonism High Content Imaging Assay for Ratio of Nucleoli Translocation and Cytoplasm (AID 2284000; active = hit-call score of the fitted dose curve at least 0.9, where 1 is the maximum;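 also: hits raise the red nucleolar to cytoplasm ratio above vehicle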). The procedure, abridged:
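U2OS cells expressing RFP-tagged human AR and GFP-tagged TIF2 were imaged by high-content fluorescence microscopy. The endpoint is the ratio of nucleolar to cytoplasmic red fluorescence, fitted for gain of signal relative to DMSO. Concentration-response spanned 0.195 to 50 uM final (0.5% DMSO).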

A short description of experiment [4]: CCTE_Harrill_HTTr_Viability_MCF7: CCTE's 6-hour Cell Viability Assessment for the High-Throughput Transcriptomics (HTTr) Platform, in MCF-7 cells cultured in DMEM + 10% fetal bovine serum, Harrill Lab (AID 2284010). An outline of the steps:
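Cells were dosed with chemicals in an eight-point dilution series, imaged 6 hours later for propidium iodide uptake, and the endpoint was analyzed by bidirectional fitting against DMSO as negative control.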

Experiment [5] has as its target Ratio of Nucleoli Translocation and Cytoplasm, AR (gene 367) (UniProt P10275). In words: UPITT_HCI_U2OS_AR_TIF2_Nucleoli_Cytoplasm_Ratio_Antagonist: University of Pittsburgh U2OS Androgen Receptor-Transcriptional Intermediary Factor 2 (AR-TIF2) Antagonism High Content Imaging Assay for Ratio of Nucleoli Translocation and Cytoplasm (AID 2283999; active = hit-call score of the fitted dose curve at least 0.9, where 1 is the maximum;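 also: antagonists lower the DHT-driven ratio of nucleolar to cytoplasmic red signal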). The procedure, abridged:
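Human osteosarcoma U2OS line, AR fused to RFP, coactivator TIF2 fused to GFP. Cpds 20 uM final, 0.2% DMSO (screen); 0.195–50 uM final, 0.5% DMSO (CRC). Endpoint: nucleoli/cytoplasm red signal ratio, DHT as baseline, loss-of-signal antagonist mode.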

The nature of experiment [6]: CCTE_Simmons_MITO_basal_resp_rate: CCTE's HepG2 Seahorse XF Respirometric Screening Assay at Basal Respiratory State, Simmons Lab (AID 2284001). As to conditions: actives raise or lower the signal. An outline of the steps:
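HepG2 cells were given test chemicals at 7 concentrations, 125 nM to 100 uM final, and oxygen consumption rate was read every 6 min (3 min mix, 3 min measure) over 72 min. Basal-phase OCR was fitted bidirectionally against DMSO.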

Experiment [7] in a line: CCTE_Simmons_MITO_max_resp_rate: CCTE's HepG2 Seahorse XF Respirometric Screening Assay at Maximal Respiratory State [uncoupled], Simmons Lab (AID 2284002). The note with it: actives raise or lower the signal. An outline of the steps: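 Maximal (FCCP-uncoupled) respiration rate in HepG2, from Seahorse kinetic OCR over 72 min at 6 min cycles. Compounds at 125 nM–100 uM final, 7 points, three biological replicates; both directions fit relative to DMSO.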

Experiment [8] can be described thus: CCTE_Simmons_MITO_inhib_resp_rate: CCTE's HepG2 Seahorse XF Respirometric Screening Assay at Inhibited Respiratory State [full ETC block], Simmons Lab (AID 2284006). The note with it: actives raise or lower the signal. An outline of the steps:
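Compound injected onto HepG2 cells (125 nM–100 uM final, 7 points); FCCP then rotenone/antimycin A added. Oxygen consumption read every 6 min (3 min mix, 3 min measure) for 72 min. Inhibited-state OCR fitted against DMSO.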

The nature of experiment [9]: CCTE_Simmons_MITO_viability: CellTiter-Glo Viability Assessment for CCTE's HepG2 Seahorse XF Respirometric Screening Assay [post-hoc], Simmons Lab (AID 2284007; active = hit-call score of the fitted dose curve at least 0.9, where 1 is the maximum). An outline of the steps: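 After the Seahorse oxygen-consumption sequence (basal, FCCP, rotenone/antimycin A; 72 min total), HepG2 viability was scored as ATP content by bioluminescence. Chemicals ran at seven concentrations up to 100 uM final for 90 min.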

Experiment [10] in a line: CCTE_Shafer_MEA_acute_spike_number: CCTE's Neural Acute Assay for Total Number of Spikes, Shafer Lab (AID 2284008).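 As to AC50: curve fitted for decrease in spike count so AC50 reflects inhibitors.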 An outline of the steps:
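Total spike count from 40 min recordings before and during compound exposure (0.03-40 uM), given as per-well percent change. Cortical cultures from rat, DIV 13 or 15, 37 C; adaptive detection threshold 8x rms noise.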

Experiment [11] is described as follows: CCTE_Shafer_MEA_acute_firing_rate_mean: CCTE's Neural Acute Assay for Mean Firing Rate, Shafer Lab (AID 2284009).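 Also: analyzed for loss of signal so actives lower firing rate relative to DMSO.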 An outline of the steps: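 Read-out: well-mean spike rate (spikes/recording length/electrodes), % change from 40 min pre-dose baseline to 40 min with compound. Rat cortical cultures, DIV 13 or 15, 37 C; 0.03-40 uM; DMSO as negative control.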

The next experiment has as its system DIO1 (gene 1733). The experiment is described as follows: CCTE_GLTED_hDIO1: CCTE's human Deiodinase 1 (DIO1) Inhibition Assay, Great Lakes Toxicology and Ecology Division (GLTED) Lab (AID 2283987; active = hit-call score of the fitted dose curve at least 0.9, where 1 is the maximum;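 also: isolated human DIO1 enzyme in a cell-free setup rather than cells; enzyme activity read as free iodide liberated from substrate via Sandell-Kolthoff colorimetry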). An outline of the steps: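 Inhibition read as reduced iodide release: after 3 h of human DIO1 with chemical, free iodide is quantified colorimetrically (Sandell-Kolthoff cerium/arsenic reaction). Triplicate plates, DMSO baseline.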

The nature of experiment [12]: CCTE_Harrill_HTTr_Viability_PRF_DMEM_12hr: (Pilot) CCTE's 12-hour Cell Viability Assessment for the High-Throughput Transcriptomics (HTTr) Platform, in MCF-7 cells cultured in phenol red-free DMEM + 10% charcoal-stripped fetal bovine serum, Harrill Lab (AID 2283977). An outline of the steps: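 MCF-7 cells in phenol red-free DMEM with 10% charcoal-stripped FBS exposed 12 hours to an eight-point dilution series. Viability assessed by high-content imaging of propidium iodide exclusion; bidirectional fit versus DMSO.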

Experiment [13] can be described thus: CCTE_Harrill_HTTr_Viability_PRF_DMEM_24hr: (Pilot) CCTE's 24-hour Cell Viability Assessment for the High-Throughput Transcriptomics (HTTr) Platform, in MCF-7 cells cultured in phenol red-free DMEM + 10% charcoal-stripped fetal bovine serum, Harrill Lab (AID 2283980). The procedure, abridged: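 MCF-7 cells in phenol red-free DMEM with 10% charcoal-stripped FBS, eight-point dilution series, 24 h exposure. Membrane integrity by propidium iodide exclusion with high content imaging; bidirectional fit vs DMSO.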

The nature of experiment [14]: CCTE_Harrill_HTTr_Apoptosis_DMEM_6hr: (Pilot) CCTE's 6-hour Apoptosis Assessment for the High-Throughput Transcriptomics (HTTr) Platform, in MCF-7 cells cultured in DMEM + 10% fetal bovine serum, Harrill Lab (AID 2283981). The procedure, abridged:
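Caspase-3/7 activation read by high content imaging with CellEvent Caspase 3/7 Green in MCF-7 cells (DMEM + 10% FBS), 6 h after dosing; eight-point dilution series. Bidirectional fitting relative to DMSO baseline.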

The nature of experiment [15]: CCTE_Harrill_HTTr_Apoptosis_DMEM_12hr: (Pilot) CCTE's 12-hour Apoptosis Assessment for the High-Throughput Transcriptomics (HTTr) Platform, in MCF-7 cells cultured in DMEM + 10% fetal bovine serum, Harrill Lab (AID 2283982). An outline of the steps:
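MCF-7 cells in DMEM + 10% FBS, exposed 12 h to an eight-point dilution series; caspase-3/7 activation imaged with CellEvent Green. Bidirectional fit versus DMSO.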

The nature of experiment [16]: CCTE_Harrill_HTTr_Apoptosis_DMEM_24hr: (Pilot) CCTE's 24-hour Apoptosis Assessment for the High-Throughput Transcriptomics (HTTr) Platform, in MCF-7 cells cultured in DMEM + 10% fetal bovine serum, Harrill Lab (AID 2283983). The procedure, abridged:
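MCF-7 cells in DMEM + 10% FBS, eight-point dilution series, 24 h exposure. Caspase-3/7 activation imaged by high-content imaging with CellEvent Caspase 3/7 Green. Bidirectional curve fitting against DMSO baseline.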

The nature of experiment [17]: CCTE_Harrill_HTTr_Apoptosis_PRF_DMEM_6hr: (Pilot) CCTE's 6-hour Apoptosis Assessment for the High-Throughput Transcriptomics (HTTr) Platform, in MCF-7 cells cultured phenol red-free DMEM + 10% charcoal-stripped fetal bovine serum, Harrill Lab (AID 2283984). An outline of the steps: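 MCF-7 cells in phenol red-free DMEM + 10% charcoal-stripped FBS, eight-point dilution series, 6 h exposure. Caspase-3/7 activation imaged by high-content imaging with CellEvent Caspase 3/7 Green; bidirectional fit versus DMSO baseline.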

Experiment [18] can be described thus: CCTE_Harrill_HTTr_Apoptosis_PRF_DMEM_24hr: (Pilot) CCTE's 24-hour Apoptosis Assessment for the High-Throughput Transcriptomics (HTTr) Platform, in MCF-7 cells cultured in phenol red-free DMEM + 10% charcoal-stripped fetal bovine serum, Harrill Lab (AID 2283986). The procedure, abridged: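 MCF-7 cells in phenol red-free DMEM with 10% charcoal-stripped FBS, exposed 24 h across an eight-point dilution series. Caspase-3/7 activation imaged with CellEvent Green by high content imaging; bidirectional fitting against DMSO.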

Records with an inconclusive call do not appear. Activity calls are given as the source filed them. The calls were made as follows, unless noted: active = hit-call score of the fitted dose curve at least 0.9, where 1 is the maximum; inactive = score below 0.9.

Chain of Nucleoli Translocation, AR (gene 367) (P10275 whole entry, looked up): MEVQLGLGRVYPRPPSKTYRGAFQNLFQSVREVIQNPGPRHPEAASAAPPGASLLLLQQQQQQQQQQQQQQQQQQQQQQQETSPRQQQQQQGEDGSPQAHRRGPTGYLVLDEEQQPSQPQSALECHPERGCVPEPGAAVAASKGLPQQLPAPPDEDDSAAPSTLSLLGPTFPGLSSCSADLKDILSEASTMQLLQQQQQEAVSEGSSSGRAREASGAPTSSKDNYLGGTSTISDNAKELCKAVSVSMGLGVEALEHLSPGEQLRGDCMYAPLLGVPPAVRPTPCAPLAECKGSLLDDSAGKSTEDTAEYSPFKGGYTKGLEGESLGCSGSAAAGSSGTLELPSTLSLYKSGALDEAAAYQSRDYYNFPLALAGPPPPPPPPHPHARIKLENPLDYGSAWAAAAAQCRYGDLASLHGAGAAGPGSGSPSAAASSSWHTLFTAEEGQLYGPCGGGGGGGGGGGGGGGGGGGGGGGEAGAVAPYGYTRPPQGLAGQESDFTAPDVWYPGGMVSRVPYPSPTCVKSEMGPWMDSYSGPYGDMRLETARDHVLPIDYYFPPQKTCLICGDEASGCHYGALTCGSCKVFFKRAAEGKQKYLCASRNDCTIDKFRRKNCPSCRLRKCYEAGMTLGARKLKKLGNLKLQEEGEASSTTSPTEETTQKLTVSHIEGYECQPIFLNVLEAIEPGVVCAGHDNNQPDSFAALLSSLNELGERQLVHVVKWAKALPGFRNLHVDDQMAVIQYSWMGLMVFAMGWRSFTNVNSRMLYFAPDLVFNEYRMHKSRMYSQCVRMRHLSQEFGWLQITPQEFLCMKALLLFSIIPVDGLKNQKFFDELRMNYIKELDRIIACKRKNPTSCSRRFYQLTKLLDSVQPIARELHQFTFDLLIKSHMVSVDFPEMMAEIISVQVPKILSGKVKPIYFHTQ
Chain of Ratio of Nucleoli Translocation and Cytoplasm, AR (gene 367) (P10275 whole entry, looked up, the tested form may be a part): as the sequence (P10275 whole entry, looked up) above

On to `Cc1occc1C(=O)Nc1ccc(C(=O)N2CCC(F)(F)/C(=C\C(=O)N3CCC(N4CCCCC4)CC3)c3ccccc32)cc1`, for which the outcome in experiment [1], in experiment [2], in experiment [3] and in experiment [4] was inactive.

For the molecule `NC(=O)c1nc(-c2cccc(-c3cc(F)ccc3OCC(F)(F)C(F)(F)F)c2)n[nH]1`, the molecule was classed as inactive in experiment [1], in experiment [5], in experiment [8], in experiment [9] and in experiment [4]. Further, the AC50 in [2] was 13.2 µM (active); in experiment [3], 12.7 µM (active); in [6], 6.26 µM (active); in experiment [7] it was 6.36 µM (active); in experiment [10] it was 0.648 µM (active); in experiment [11] it was 0.649 µM (active).

For the molecule `CCN(Cc1cccnc1)C(=O)c1cccc(Cl)c1[C@]1(C)C(=O)N(Cc2ccc(OC)cc2OC)c2ccc(Cl)cc21`, the outcome in experiment [1], in [2], in [5], in experiment [3], in experiment [8] and in experiment [9] was inactive. In [4], the result was inactive. Besides, the AC50 is 2.36 µM (active) in experiment [6] and 2.17 µM (active) in experiment [7].

Take `NCc1cccc(C2CCN(C(=O)c3ccc(C#Cc4ccccc4F)o3)CC2)c1`: the AC50 is 88.6 µM (active) in the experiment on DIO1 (gene 1733); 72.7 µM (active) in [1]; 27.2 µM (active) in experiment [5]; 50 µM (active) in [3]; 37.2 µM (active) in experiment [6]; 61.4 µM (active) in [7]. Further, the AC50 in experiment [10] was 9.02 µM (active); in [11], 9.02 µM (active); in experiment [4] it was 50 µM (active). Also, the molecule was classed as inactive in [2], in experiment [8] and in [9].

In the case of `CCCCCCCCN(C)CCCCCCCC`, the molecule was called inactive in [1], in [3] and in [4].

In the case of `O=C(O)c1ccccc1C(=O)OCc1ccccc1`, the molecule was called inactive in [1], in [3] and in experiment [4].

Take `CCCC(=O)OCCC(C)C`: the outcome in [1], in [2], in experiment [5], in [3] and in experiment [4] was inactive.

For the molecule `CC1(C)NC(=O)N(c2ccc([N+](=O)[O-])c(C(F)(F)F)c2)C1=O`, the outcome in experiment [12], in [13], in [14], in [15], in experiment [16] and in experiment [17] was inactive. In addition, the outcome in experiment [18], in [8], in experiment [9] and in [4] was inactive. The AC50 in experiment [6] is 37.2 µM (active); in experiment [7], 33.8 µM (active).

`CC(C)(c1cc(Br)c(O)c(Br)c1)c1cc(Br)c(O)c(Br)c1`: the AC50 in the experiment with DIO1 (gene 1733) is 37.6 µM (active); in experiment [6], 4.5 µM (active); in experiment [7], 6.61 µM (active). For the same molecule, the result in [8], in experiment [9], in [10], in experiment [11] and in experiment [4] was inactive.

Consider `Cc1cc2c(cc1C(F)(F)F)N(C(=O)Nc1ccc(Oc3cccnc3C)nc1)CC2`, for which the molecule was called inactive in experiment [6], in [8], in experiment [9], in experiment [10], in experiment [11] and in [4]. Further, the AC50 in [7] is 10.9 µM (active).
